MITF inh – MITF inhibitors, primary screen, biochemical, AlphaScreen, human. Microphthalmia-associated transcription factor (Homo sapiens), O75030. AlphaScreen MITF homodimerization, bead proximity signal. inhibition, % at 2.6 µM. actives 0.91% (n = 650,000). AID 1259374, 2018; in the data active = inhibition above about 50%
TEAD-YAP inh – TEAD-YAP interaction inhibition, primary screen, TEAD-YAP interaction inhibitor project, luminescence, HEK-TIYL cells. TEAD-Gal4/YAP UAS-luciferase luminescence. inhibition, % at 9.12 µM. actives 1.4% (n = 640,000). AID 1259422, 2018; in the data active = inhibition above about 32%
GPR151 activ – activators of human GPR151, primary screen, cell-based, PathHunter beta-arrestin, luminescence | G-protein coupled receptor 151 (Homo sapiens), Q8TDV0 | PathHunter beta-arrestin GPR151 cells | activation, % at 11.2 µM | actives 1% (n = 650,000); in the data active = activation above about 4.9%
FBW7 act – FBW7 E3 ligase activators, primary screen, biochemical, AlphaScreen, human. AlphaScreen FBW7–phospho-cyclin E peptide binding, activator screen. actives 0.13% (n = 650,000). AID 1259310, 2017. normalized activity (activation), % at 26.1 µM. F-box/WD repeat-containing protein 7 (Homo sapiens), Q969H0; in the data active = normalized activity above about 1.9%;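 note: purified mutant Fbw7 with reduced substrate affinity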
Target sequence (Q969H0 whole entry, looked up): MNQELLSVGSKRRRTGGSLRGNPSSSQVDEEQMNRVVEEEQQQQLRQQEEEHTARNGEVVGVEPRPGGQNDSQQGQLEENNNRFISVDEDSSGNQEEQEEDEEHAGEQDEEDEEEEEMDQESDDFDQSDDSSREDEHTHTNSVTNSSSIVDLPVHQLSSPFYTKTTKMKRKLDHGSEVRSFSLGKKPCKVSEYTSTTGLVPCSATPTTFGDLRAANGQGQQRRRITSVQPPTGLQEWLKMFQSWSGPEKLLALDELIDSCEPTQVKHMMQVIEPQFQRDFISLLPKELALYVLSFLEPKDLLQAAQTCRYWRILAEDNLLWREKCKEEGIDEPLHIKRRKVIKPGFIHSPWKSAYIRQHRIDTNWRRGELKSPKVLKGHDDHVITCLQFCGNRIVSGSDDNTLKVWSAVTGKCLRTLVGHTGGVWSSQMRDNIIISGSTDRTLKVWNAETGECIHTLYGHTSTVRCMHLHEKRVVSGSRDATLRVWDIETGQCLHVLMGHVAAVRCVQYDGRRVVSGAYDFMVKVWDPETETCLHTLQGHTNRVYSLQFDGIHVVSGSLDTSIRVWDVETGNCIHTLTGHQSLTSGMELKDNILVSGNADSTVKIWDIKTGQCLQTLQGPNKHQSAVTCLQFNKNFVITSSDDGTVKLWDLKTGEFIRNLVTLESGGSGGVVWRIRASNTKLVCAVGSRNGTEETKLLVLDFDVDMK
Each line names hits and unclear results; the compound was inactive in the other large screens. The list is not random: actives were taken first. Their share in the collection is about 3.4%.

COc1cccc2c(SCC(=O)Nc3ccc4c(c3)OCO4)nccc12	TEAD-YAP inh 48
CCOc1cccc(/C=N/NC(=S)Nc2ccccc2[N+](=O)[O-])c1O	TEAD-YAP inh 71
O=C1NCCCN1Cc1cccc(Cl)c1	none
COc1ccc(-c2noc(NC(C)c3ccc4c(c3)OCCO4)n2)cc1 (centres undefined)	none
Cc1ccccc1C(=O)Nc1ccc(OC(=O)c2ccccc2C)cc1	TEAD-YAP inh 64.0
COc1cc(Br)cc(/C=N/NC(=O)c2cccc(Br)c2)c1O	TEAD-YAP inh 35.0
CC(=O)c1c(C)[nH]c(C(=O)N2CCN(c3cccc(Cl)c3)CC2)c1C	TEAD-YAP inh 52
Cc1ccc(-c2c(Nc3ccc(C)c(F)c3)c(=O)c2=O)cc1	none
c1ccc(OCCNCCN2CCOCC2)cc1	none
Cc1ccc(-c2nc(CSCC(=O)N3CCN(c4ccccn4)CC3)c(C)o2)cc1	TEAD-YAP inh 40
COc1cccc(C2CC(c3c(O)cc(C)oc3=O)=NCCS2)c1OC (centres undefined)	TEAD-YAP inh 42
CCOC(=O)c1c(NC(=S)NC(=O)c2ccc([N+](=O)[O-])cc2)sc2c1CCC2	none
COc1ccc(-c2ccc(SC(C)C(N)=O)nn2)cc1OC (centres undefined)	none
COc1ccc(S(=O)(=O)N2CCN(c3cc(-n4ccnc4)ncn3)CC2)c(C)c1C	TEAD-YAP inh 56
COc1ccc(C2C(C#N)=C(N)Oc3c2sc2ccccc32)cc1OC (centres undefined)	TEAD-YAP inh 56
OC[C@@H]1CCCN1c1ccnc2c(-c3ccc(Cl)cc3)cnn12	TEAD-YAP inh 85
N[C@H](Cc1cccc(F)c1)c1nc2ncc(-c3ccncc3)cc2[nH]1	TEAD-YAP inh 48.2
CCOC(=O)CN1CCN(c2ccc(-c3cccc(OC)c3)cn2)CC1	TEAD-YAP inh 71.4
CNCCCOc1ccc(C(C)(C)c2ccccc2)cc1	none
CCOc1ccc(NC(=O)c2ccc(F)c(S(=O)(=O)N(CC)CC)c2)cc1	TEAD-YAP inh 37
Cc1nn2cnnc2[nH]c1=O	none
Cc1ccn2cc(-c3ccc(I)cc3)nc2c1	TEAD-YAP inh 79
O=C(O)Cc1ccc(N2C(=O)/C(=C\c3ccco3)SC2=S)cc1	MITF inh 75.8
COC(=O)c1ccc2c(=O)n(CCC3=CCCCC3)c(SCc3ccc(OC(F)(F)F)cc3)nc2c1	none
CCOc1ccc(-c2nnc(SCC(=O)N3CCCCC3C)o2)cc1 (centres undefined)	none
CCN(c1ccccc1)S(=O)(=O)c1ccc(F)c(C(=O)Nc2ccc(Br)cc2F)c1	none
O=C(O)c1ccc2c(c1)C(=O)N(c1ccccc1[N+](=O)[O-])C2=O	none
CC(=O)Nc1nc2ccccc2n1Cc1ccccc1Cl	TEAD-YAP inh 32.6
O=C(/C=C/c1ccc([N+](=O)[O-])cc1)Nc1cccc(C(=O)c2ccc(F)cc2)c1	TEAD-YAP inh 38
O=C(O)COc1ccccc1/C=C1\C(=O)NC(=O)N(c2cccc([N+](=O)[O-])c2)C1=O	MITF inh 55
N#CC(C#N)=CN1CCN(c2ccccc2)CC1	none
Cc1c(NS(=O)(=O)c2ccc([N+](=O)[O-])cc2)c(=O)n(-c2ccccc2)n1C	FBW7 act 2.0
O=C(Nc1ccc2c(c1)OCCO2)c1ccccc1NC(=S)NCCN1CCOCC1	TEAD-YAP inh 73
CCCc1ccc(Oc2c(C(F)(F)F)oc3c(C)c(OC(C)=O)ccc3c2=O)cc1	none
CCOCCOC(=O)c1[nH]c2c(c1C)C(=O)CC(c1ccccc1)C2 (centres undefined)	TEAD-YAP inh 49
COCc1nc(Cn2cnc3cc(C)c(C)cc32)no1	none
Cc1c(C)n(CC(O)CNc2ccccc2)c2ccccc12 (centres undefined)	MITF inh 59
c1ccc(COc2ccc(OCCn3cncn3)cc2)cc1	none
CC(C)C[C@H]1NC(=O)[C@H]2CN(C(=O)Oc3ccc(Cl)cc3)CCN2C1=O	none
COc1ccc(CCNc2nc(Nc3cccnc3)nc3c2ncn3-c2ccsc2)cc1	TEAD-YAP inh 64.8
OCCCNc1ccc2ncc(-c3cccc4ccccc34)n2n1	none
CCOC(=O)C(=O)NCC1CCCN1S(=O)(=O)c1cccs1 (centres undefined)	none
CN(C)c1cccc(Nc2nc(NCc3ccccc3)c3ncn(-c4ccsc4)c3n2)c1	none
COc1ccc(/C=N\Nc2nc3ccccc3s2)cc1	TEAD-YAP inh 42
COc1ccc(NS(=O)(=O)c2c(C)cc(C)cc2C)cc1OC	TEAD-YAP inh 45
CCOC(=O)c1ccc(COC(=O)c2ccccc2NC)cc1	FBW7 act 2.2
Cc1nc2ccccc2c2oc(C(=O)NC3CCN(Cc4ccccc4)CC3)cc12	none
OC1CCN(Cc2ccc3c(c2)OCO3)CC1	none
CC/C(C)=N/Nc1nnc2c(n1)[nH]c1ccc(C)cc12	none
COc1ccc(C(C)=O)cc1CSc1nc(NCCc2ccccc2)c2ccccc2n1	none
c1ccc(-n2ncc3c(N4CCOCC4)ncnc32)cc1	TEAD-YAP inh 70
CCN(CC)C(=O)c1ccc([N+](=O)[O-])cc1	none
COc1ccc2c(c1)CCCN2Cn1nc(-c2ccccc2)n(C)c1=S	none
COc1ccc(C(=O)Nc2ccc(O)c(-c3nc4cc(C)c(C)cc4o3)c2)cc1	none
Cc1ccc2c(c1)N(S(=O)(=O)c1cc3[nH]c(=O)c(=O)[nH]c3cc1C)CCO2	none
O=C(CC1c2ccccc2Oc2ccccc21)Nc1ccc2c(c1)oc1ccccc12	none
COc1ccc(C2Oc3ccccc3C3=C2C(c2cccs2)n2ncnc2N3)cc1 (centres undefined)	TEAD-YAP inh 38
O=C(N/N=C\c1cccc(Cl)c1)c1n[nH]c2c1CCCC2	none
O=C(Nc1ccc2c(c1)OCO2)N1CCC(Cn2cnc3ccccc32)CC1	none
O=C(N/N=C/c1ccccc1)c1n[nH]c2c1CCCC2	TEAD-YAP inh 69
O=C1/C(=C/c2ccco2)SC(=S)N1c1cccnc1	MITF inh 68.3
O=C(NC1CCN(Cc2ccccc2)CC1)c1ccc2nc(N3CCN(Cc4ccc5c(c4)OCO5)CC3)sc2c1	TEAD-YAP inh 44
CC1(C)CC2CC(C)(CN2c2ccc(C(=O)O)cc2[N+](=O)[O-])C1 (centres undefined)	TEAD-YAP inh 35
O=C(NCCN1CCCCC1)/C(=C/c1ccco1)NC(=O)c1ccccc1	none
CCC1CCCCN1C(=O)c1cc(COc2ccc3ncccc3c2)on1 (centres undefined)	TEAD-YAP inh 49
Oc1ccc(CCNc2nc(Nc3ccc(C(F)(F)F)cc3)nc3c2ncn3-c2ccsc2)cc1	none
Cc1ccccc1NC(=O)c1c(Cl)nc(Cl)c(Cl)c1Cl	TEAD-YAP inh 64
